Source: PubChem (several laboratories)
Mdm2-MdmX inh – inhibitors of human Mdm2/MdmX interaction; SaOS-2 split-luciferase Mdm2/MdmX complementation, luminescence; inhibition, % at 8 µM; 330,000 compounds, 3% hits; AID 485346;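 active means inhibition of at least 50% at 8 µM in the primary screen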
Target sequence (O15151 whole entry, looked up): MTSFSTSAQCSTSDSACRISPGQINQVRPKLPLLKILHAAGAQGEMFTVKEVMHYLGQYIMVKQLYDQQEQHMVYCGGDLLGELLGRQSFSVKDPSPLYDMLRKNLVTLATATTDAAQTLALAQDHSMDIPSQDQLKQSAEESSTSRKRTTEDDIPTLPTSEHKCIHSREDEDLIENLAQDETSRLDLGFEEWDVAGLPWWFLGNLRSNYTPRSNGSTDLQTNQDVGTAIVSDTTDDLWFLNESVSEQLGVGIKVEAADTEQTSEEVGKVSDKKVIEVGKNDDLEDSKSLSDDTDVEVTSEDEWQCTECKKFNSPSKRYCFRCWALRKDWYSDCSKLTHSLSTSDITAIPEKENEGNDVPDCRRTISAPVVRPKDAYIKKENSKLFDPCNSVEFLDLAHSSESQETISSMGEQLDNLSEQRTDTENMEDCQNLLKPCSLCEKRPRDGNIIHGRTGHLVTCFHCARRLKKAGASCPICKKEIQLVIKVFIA
Target sequence (Q00987 whole entry, looked up): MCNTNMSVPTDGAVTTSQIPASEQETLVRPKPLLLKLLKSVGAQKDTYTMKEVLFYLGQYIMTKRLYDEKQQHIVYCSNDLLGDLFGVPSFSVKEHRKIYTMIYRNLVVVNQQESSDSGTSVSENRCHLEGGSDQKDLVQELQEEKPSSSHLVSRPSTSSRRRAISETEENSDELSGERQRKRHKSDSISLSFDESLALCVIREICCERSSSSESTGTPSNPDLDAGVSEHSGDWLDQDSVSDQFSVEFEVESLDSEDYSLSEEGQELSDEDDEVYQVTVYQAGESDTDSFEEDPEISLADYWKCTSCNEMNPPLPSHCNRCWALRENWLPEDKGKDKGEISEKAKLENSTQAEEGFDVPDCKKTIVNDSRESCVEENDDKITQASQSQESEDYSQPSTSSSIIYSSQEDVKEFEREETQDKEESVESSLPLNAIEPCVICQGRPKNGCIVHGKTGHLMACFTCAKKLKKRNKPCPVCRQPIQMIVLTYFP
Shn3 inh set2 – Schnurri-3 reporter inhibition in Clone20 osteoblasts. inhibition, % at 12.5 µM. Clone20 osteoblast Shn3 3'UTR firefly luciferase, 24 h. AID 588674. 360,000 compounds, 0.52% hits;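 active means mean inhibition of at least 75% with every replicate also reaching 75%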
Gli-Sufu block – blocks Gli-Sufu signaling in a luciferase reporter; 340,000 compounds, 0.74% hits; Sufu-KO-LIGHT fibroblasts, Gli luciferase reporter luminescence; AID 588413; inhibition, % at 5 µM;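 active means inhibition above about 55%, limit read from the data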
697 NFkB inh – lowers PMA/ionomycin-induced NF-kB signal in 697 B cells. 330,000 compounds, 0.33% hits. AID 435022. 697 B-cell NF-kB luciferase reporter, 16 h. inhibition, % at 4 µM; in the data active means inhibition above about 35%
Jurkat NFkB inh – lowers PMA/ionomycin-induced NF-kB signal in Jurkat cells | AID 435003 | 330,000 compounds, 0.53% hits | inhibition, % at 4 µM | PMA/ionomycin-induced NF-kB luciferase reporter, luminescence; in the data active means inhibition above about 50%
Mdm2-MdmX conf – human Mdm2/MdmX binding inhibition, confirmed; shares compounds with Mdm2-MdmX inh; luminescent assay; inhibition, % at 8 µM; 10,000 compounds, 55% hits; AID 489028; in the data active means inhibition above about 40%
FLuc counter – full-length luciferase inhibition in Mdm2/MdmX counter-screen; 6,200 compounds, 77% hits; SaOS-2 full-length luciferase counterscreen, luminescence; inhibition, % at 8 µM; shares compounds with Mdm2-MdmX inh; AID 504607;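 active means mean inhibition at 8 µM reaching about 37%, which flags the compound as non-specific, limit read from the data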;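 further: p53-null SaOS-2 cells with luciferase driven by a doxycycline-inducible promoter; compound on cells about two nights before reading with doxycycline added after day one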
Large screens that a line does not name were inactive (follow-up assays come after a bar, where shown). Hits are enriched below; roughly 3.8% of the tested compounds scored in any of these assays.

Cc1ccc2nc(Cl)c(/C=N/Nc3nc(C)cc(C)n3)c(=O)n2c1	none
Clc1ccc(-n2ncc3c(N4CCCC4)ncnc32)cc1	Mdm2-MdmX inh 50.9 | Mdm2-MdmX conf 65.8 | FLuc counter 168.3
CCOC1=C2CN(S(=O)(=O)c3ccc(C)cc3)[C@@H](c3ccc(CC)cc3)C[C@H]2[C@H]2C(=O)N(c3ccccc3)C(=O)[C@H]2C1	none (no result: Mdm2-MdmX inh, Gli-Sufu block, 697 NFkB inh, Jurkat NFkB inh)
CCOc1ccc(-c2c(C)n([O-])c3c([n+]2=O)CCCCC3)cc1	none
CCCn1nc(C(=O)NCCN2CCOCC2)c2ccccc2c1=O	none
CN1CCN(Cc2cccc(Oc3ccccc3)c2)CC1	none
CCCC(=O)NCc1cc(-c2nn(C)c(=O)c3ccccc23)ccc1OC	none
CC(C)(C)c1ccc(C(=O)Nc2ccc(NC(=O)c3ccco3)cc2)cc1	Mdm2-MdmX inh 50.9 | Mdm2-MdmX conf inactive
CCOc1cc(N2CCOCC2)c(OCC)cc1NC(=O)c1ccccc1C	none
Cc1ccc(NC(=O)c2ccc([N+](=O)[O-])s2)cc1S(=O)(=O)N1CCOCC1	Mdm2-MdmX inh 64.6 | Mdm2-MdmX conf inactive
Cc1cccc(C(=O)O/N=C(\N)c2ccccn2)c1	Mdm2-MdmX inh 65 | Mdm2-MdmX conf 63 | FLuc counter 100
Cc1ccc(NC(=O)Cn2nnc(C(=O)NCc3cccs3)c2N)c(C)c1	Mdm2-MdmX inh 69 | Mdm2-MdmX conf inactive
Cc1cc(C)n(C(=O)Cn2nc(C)c(Br)c2C)n1	none
CCCn1c(=O)c2[nH]c(-c3ccc(OCC(=O)Nc4ccc(C#N)cc4)cc3)nc2n(CCC)c1=O	Mdm2-MdmX inh 53 | Mdm2-MdmX conf inactive
Cc1ccc(-c2nn(-c3ccccc3)cc2/C=N/NC(=O)c2ccc(Br)o2)cc1	Mdm2-MdmX inh 83.1 | Mdm2-MdmX conf inactive
O=C1C(=O)N2C(=C1C(=O)N1CCCCCC1)c1ccccc1CC21CCCC1	none
CCN1C(=O)/C(=C/C=C2/Sc3ccccc3N2CCO)SC1=S	Mdm2-MdmX inh 69.7 (no result: Gli-Sufu block) | Mdm2-MdmX conf inactive
C[C@H](CO)N1C[C@H](C)[C@@H](CN(C)Cc2ccccc2)Oc2c(NS(=O)(=O)c3cn(C)cn3)cccc2C1=O	none
Cc1cccc(Oc2ccccc2NC(=O)CSCC(=O)Nc2cc(C)on2)c1	Mdm2-MdmX inh 67 | Mdm2-MdmX conf 58 | FLuc counter 108
NNC(=O)c1[nH]c2ccc(Cl)cc2c1-c1ccccc1	Mdm2-MdmX inh 53 | Mdm2-MdmX conf inactive
C=CCSC(=C(C#N)C#N)c1cc2c([nH]1)CCCC2	Mdm2-MdmX inh 81 | Mdm2-MdmX conf inactive
c1cc2c(cc1C1CCCCC1)c1c3n2CCN=C3CCC1	Mdm2-MdmX inh 53 | Mdm2-MdmX conf inactive
COc1cccc(-c2ccc3ncnc(NCc4cccnc4)c3c2)c1	Mdm2-MdmX inh 69 | Mdm2-MdmX conf 48 | FLuc counter inactive
COc1ccc(CCNC(=O)c2cc3c(=O)n4ccccc4nc3n(C3CCCCC3)c2=N)cc1	Mdm2-MdmX inh 61 | Mdm2-MdmX conf inactive | FLuc counter 69
Cc1nn(C)c(C)c1NC(=O)CSc1nc(Cc2ccccc2)nc2c1cnn2-c1ccccc1	Mdm2-MdmX inh 94 | Mdm2-MdmX conf 57 | FLuc counter 103
Cc1ccc(CNC(=O)CCCCCNC(=O)N2CCn3c2nc2ccccc23)cc1	none
COc1ccc(C(CCNCc2ccc(N(C)C)cc2)c2ccccc2)cc1 (centres undefined)	none
Nc1nonc1-n1nnc(C(=O)N/N=C/c2ccc(OCc3ccccc3)cc2)c1CNc1ccccc1	Mdm2-MdmX inh 77.4 | Mdm2-MdmX conf inactive
O=C(COC(=O)Cc1ccc(S(=O)(=O)N2CCOCC2)s1)Nc1ccccc1Cl	none
Cc1cc(C)cc(NC(=O)[C@H](Cc2c[nH]c3ccccc23)NC(=O)[C@@H]2Cc3ccccc3CN2)c1	Mdm2-MdmX inh 59.9 | Mdm2-MdmX conf inactive
Nc1nonc1-n1nnc(C(=O)N/N=C/c2ccc(OCc3ccccc3)cc2)c1COc1ccc(F)cc1	Mdm2-MdmX inh 61.2 | Mdm2-MdmX conf 40.3 | FLuc counter 105.4
CC(/C=N/Nc1nc(C)cc(=O)[nH]1)=C\c1ccccc1	none
COc1ccc(OCC(O)CNC(C)c2ccccc2)cc1 (centres undefined)	none
Cc1ccc(C(C)C)c(OCCNCCc2ccccc2)c1	Mdm2-MdmX inh 51.5 | Mdm2-MdmX conf inactive
CC(Oc1ccc2cc(-c3ccccc3)c(=O)oc2c1)C(=O)NCC1CCC(C(=O)O)CC1 (centres undefined)	none
Cc1ccc(/C(N)=N/OC(=O)c2ccc(F)cc2)cc1	Mdm2-MdmX inh 58.8 | Mdm2-MdmX conf inactive
CN(C)CCn1cnc2c(c1=N)C(c1ccccc1)c1ccc3ccccc3c1O2 (centres undefined)	Mdm2-MdmX inh 98 | Mdm2-MdmX conf 71 | FLuc counter 40
CCOC(=O)N1CCC(N(CCN(C)C)C(=S)Nc2ccc(Oc3ccccc3)cc2)CC1	none
O=C(Nc1cnn(C23CC4CC(CC(C4)C2)C3)c1)c1cnn2c(C(F)(F)F)cc(-c3ccco3)nc12	Mdm2-MdmX inh 58 | Mdm2-MdmX conf inactive
CCC1CCc2sc(C(=O)NCC(c3ccc(OC)cc3)N3CCCC3)cc2C1 (centres undefined)	Mdm2-MdmX inh 50 | Mdm2-MdmX conf inactive
CC(NC(=O)/C(C#N)=C/c1ccc(Cl)c([N+](=O)[O-])c1)c1ccccc1 (centres undefined)	Mdm2-MdmX inh 100 (no result: Shn3 inh set2) | Mdm2-MdmX conf 67 | FLuc counter inactive
COc1ccc(C(C)NC(=O)Nc2ccc(C(C)=O)cc2)cc1OC (centres undefined)	none
CN1CCC(N(C)C(=O)c2cc(=O)c3ccccc3o2)CC1	none
Cc1cc(C)c2nc(SCC(=O)N3CC(=O)Nc4ccccc43)c(C#N)cc2c1	Mdm2-MdmX inh 69 | Mdm2-MdmX conf 71 | FLuc counter 112
Cn1c(N2CCCCC2)nc2c1c(=O)[nH]c(=O)n2C	none
CCOc1ccc(C(=O)Nc2nnc(SCC(=O)NCC3CCCO3)s2)cc1OCC (centres undefined)	none
COc1ccc2cc(C3CC(c4cccs4)=NN3C(C)=O)c(Cl)nc2c1 (centres undefined)	Mdm2-MdmX inh 54.8 | Mdm2-MdmX conf inactive
CCOc1ccc(CNC(=O)c2ccc3nc(N4CCOCC4)sc3c2)cc1	none
Oc1c(N=NC(=S)Nc2ccccc2F)c2ccccc2n1Cc1cccc(Cl)c1	Mdm2-MdmX inh 59 | Mdm2-MdmX conf inactive
